One experiment deals with GPS1. Nature of the experiment: pooled miR-30 sensor sort-seq; sequence = guide strand. Conditions: shRNA.
Turning to TTGCTGTGTGAGTCCACACGGG, the sensor-assay potency score (higher = more potent) is -0.414. TTCATCTCGTCCAGCATCTTGA showed a sensor-assay potency score (higher = more potent) of -0.805. The sequence TCCAGCTCCAAGAACAACTTGA yielded a sensor-assay potency score (higher = more potent) of -0.994. The same measure, in the same setting: the result for TTGACATGGATCTGGTTGCGGA reads -0.378; that for TTGTAGTTCTTCAGGTCTGTGT, -0.35. As to TAGCACTTGAGGGCGTTGCTGA, the sensor-assay potency score (higher = more potent) was -0.484. In turn, TTGCGCTGCAGCTCCTGCCGGT came in with a sensor-assay potency score (higher = more potent) of -0.804. Same read-out and setting: the result for AACAACTTGAAGGAGCTGCTGG reads -0.415. The same measure, in the same setting: the result for TTGAAGGCTGCCGCCATCCTAT reads -1.18. Same read-out and setting: the result for AAGAACAACTTGAAGGAGCTGC reads 0.981.

Another experiment has as its target GPT2. The description is as above. Conditions: shRNA.
The sequence TTTCACCTTCTGCAGCACCGTT showed a sensor-assay potency score (higher = more potent) of -1.46. The same measure, in the same setting: as for TTGGCAGGAATGAAGATCCGAG, the figure is -0.485. For TTCACCTTCTGCAGCACCGTTT, the sensor-assay potency score (higher = more potent) is -0.638.

On to TCTGTAACCACACTCGCCCATG, for which the sensor-assay potency score (higher = more potent) was -1.08. For TCATGCAGTAGAACATGTCTGG, the sensor-assay potency score (higher = more potent) came out at 0.355. Consider TAACAGATTCAGAGAACCCTGG, for which the sensor-assay potency score (higher = more potent) was 0.0686.

Regarding TTAGCATCTTCTGGGAAGCTGG, the sensor-assay potency score (higher = more potent) is -0.879. Sequence TTGGTTAAACAGGTCTTCCGTC registered a sensor-assay potency score (higher = more potent) of 0.251. Sequence TTGATCACCTCCATGTAGCCTC returned a sensor-assay potency score (higher = more potent) of 0.135. Sequence TACAGCACCTTCTTGAAGGAGT returned a sensor-assay potency score (higher = more potent) of -0.472. On the same count and under the same terms, as for TTCAGGATCGTAGAAATGCCGT, the figure is -0.741.

For the origin of these results see the OligoGym collection.
Further: reference of the scale not given here.
